Laboratory results published in PMC5540273 (PLoS ONE, 2017).
Where two headings read alike, the source gives them in different places.

What was measured:
Settings in all cases: n = 1
ROCK1 = test system: ROCK1
ROCK2 = test system: ROCK2
ROS1 = test system: ROS1
[1] = test system: RPS6KA4(Kin.Dom.1-N-terminal)
[2] = test system: RPS6KA4(Kin.Dom.2-C-terminal)
[3] = test system: RPS6KA5(Kin.Dom.1-N-terminal)
[4] = test system: RPS6KA5(Kin.Dom.2-C-terminal)
[5] = test system: T1, RSK1(Kin.Dom.1-N-terminal)
T1 construct: gene RPS6KA1

[6] = test system: T2, RSK1(Kin.Dom.2-C-terminal)
T2 construct: gene RPS6KA1

[7] = test system: T3, RSK2(Kin.Dom.1-N-terminal)
T3 construct: gene RPS6KA3

[8] = test system: T4, RSK2(Kin.Dom.2-C-terminal)
T4 construct: gene RPS6KA3

[9] = test system: T5, RSK3(Kin.Dom.1-N-terminal)
T5 construct: gene RPS6KA2

[10] = test system: T6, RSK3(Kin.Dom.2-C-terminal)
T6 construct: gene RPS6KA2

[11] = test system: T7, RSK4(Kin.Dom.1-N-terminal)
T7 construct: gene RPS6KA6

[12] = test system: T8, RSK4(Kin.Dom.2-C-terminal)
T8 construct: gene RPS6KA6

S6K1 = test system: S6K1
SBK1 = test system: SBK1
SGK2 = test system: SGK2
SGK3 = test system: SGK3
SGK = test system: SGK
[13] = concentration: 1 μM, replicates: in singlicate
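Further: KINOMEscan kinase panel screen.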

SMILES: O=C(O)COc1ncnc2cc(-c3ccc4[nH]ncc4c3)sc12
- %Inh (ROCK1; [13]): 27%
- %Inh (ROCK2; [13]): 61%
- %Inh (ROS1; [13]): 3%
- %Inh [1, 13]: 15%
- %Inh [2, 13]: 17%
- %Inh [3, 13]: 0%
- %Inh [4, 13]: 0%
- %Inh [5, 13]: 21%
- %Inh [6, 13]: 34%
- %Inh [7, 13]: 13%
- %Inh [8, 13]: 0%
- %Inh [9, 13]: 26%
- %Inh [10, 13]: 29%
- %Inh [11, 13]: 23%
- %Inh [12, 13]: 15%
- %Inh (S6K1; [13]): 0%
- %Inh (SBK1; [13]): 45%
- %Inh (SGK2; [13]): 9%
- %Inh (SGK3; [13]): 35%
- %Inh (SGK; [13]): 4%

SMILES: CC(C)(C)c1ccc(C(=O)Nc2cn3cc(Cl)ccc3n2)cc1
- %Inh (ROCK1; [13]): 0%
- %Inh (ROCK2; [13]): 0%
- %Inh (ROS1; [13]): 0%
- %Inh [1, 13]: 7%
- %Inh [2, 13]: 5%
- %Inh [3, 13]: 0%
- %Inh [4, 13]: 0%
- %Inh [5, 13]: 0%
- %Inh [6, 13]: 20%
- %Inh [7, 13]: 26%
- %Inh [8, 13]: 28%
- %Inh [9, 13]: 0%
- %Inh [10, 13]: 23%
- %Inh [11, 13]: 45%
- %Inh [12, 13]: 22%
- %Inh (S6K1; [13]): 0%
- %Inh (SBK1; [13]): 0%
- %Inh (SGK2; [13]): 6%
- %Inh (SGK3; [13]): 0%
- %Inh (SGK; [13]): 8%

SMILES: CC(=O)Nc1nc2cnc(Nc3cc(NC(=O)c4cccc(CCC#N)c4)ccc3C)nc2s1
- %Inh (ROCK1; [13]): 14%
- %Inh (ROCK2; [13]): 15%
- %Inh (ROS1; [13]): 0%
- %Inh [1, 13]: 0%
- %Inh [2, 13]: 0%
- %Inh [3, 13]: 15%
- %Inh [4, 13]: 2%
- %Inh [5, 13]: 0%
- %Inh [6, 13]: 0%
- %Inh [7, 13]: 5%
- %Inh [8, 13]: 6%
- %Inh [9, 13]: 0%
- %Inh [10, 13]: 1%
- %Inh [11, 13]: 24%
- %Inh [12, 13]: 0%
- %Inh (S6K1; [13]): 3%
- %Inh (SBK1; [13]): 0%
- %Inh (SGK2; [13]): 0%
- %Inh (SGK3; [13]): 7%
- %Inh (SGK; [13]): 0%

SMILES: Cc1ccc(NC(=O)Nc2cc(C(C)(C)C)nn2-c2ccccc2)cc1 [GSK1014915]
- %Inh (ROCK1; [13]): 15%
- %Inh (ROCK2; [13]): 0%
- %Inh (ROS1; [13]): 9%
- %Inh [1, 13]: 9%
- %Inh [2, 13]: 0%
- %Inh [3, 13]: 25%
- %Inh [4, 13]: 38%
- %Inh [5, 13]: 16%
- %Inh [6, 13]: 1%
- %Inh [7, 13]: 19%
- %Inh [8, 13]: 0%
- %Inh [9, 13]: 18%
- %Inh [10, 13]: 11%
- %Inh [11, 13]: 0%
- %Inh [12, 13]: 44%
- %Inh (S6K1; [13]): 10%
- %Inh (SBK1; [13]): 7%
- %Inh (SGK2; [13]): 8%
- %Inh (SGK3; [13]): 0%
- %Inh (SGK; [13]): 0%

SMILES: Cc1ccc(NC(=O)Nc2cccc(C(F)(F)F)c2)cc1 [GSK955403]
- %Inh (ROCK1; 1 µM): 0%
- %Inh (ROCK2; 1 µM): 0%
- %Inh (ROS1; 1 µM): 0%
- %Inh ([1]; 1 µM): 0%
- %Inh ([2]; 1 µM): 1%
- %Inh ([3]; 1 µM): 3%
- %Inh ([4]; 1 µM): 6%
- %Inh ([5]; 1 µM): 1%
- %Inh ([6]; 1 µM): 6%
- %Inh ([7]; 1 µM): 0%
- %Inh ([8]; 1 µM): 0%
- %Inh ([9]; 1 µM): 7%
- %Inh ([10]; 1 µM): 27%
- %Inh ([11]; 1 µM): 0%
- %Inh ([12]; 1 µM): 23%
- %Inh (S6K1; 1 µM): 2%
- %Inh (SBK1; 1 µM): 0%
- %Inh (SGK2; 1 µM): 7%
- %Inh (SGK3; 1 µM): 0%
- %Inh (SGK; 1 µM): 22%

SMILES: CN1C(=O)C(Nc2ccc(Cl)c(C(=O)O)c2)=C(c2ccc(Cl)cc2)C1=O [SB-404290]
- %Inh (ROCK1; [13]): 5%
- %Inh (ROCK2; [13]): 0%
- %Inh (ROS1; [13]): 18%
- %Inh [1, 13]: 0%
- %Inh [2, 13]: 2%
- %Inh [3, 13]: 0%
- %Inh [4, 13]: 0%
- %Inh [5, 13]: 0%
- %Inh [6, 13]: 12%
- %Inh [7, 13]: 28%
- %Inh [8, 13]: 8%
- %Inh [9, 13]: 0%
- %Inh [10, 13]: 1%
- %Inh [11, 13]: 33%
- %Inh [12, 13]: 0%
- %Inh (S6K1; [13]): 53%
- %Inh (SBK1; [13]): 24%
- %Inh (SGK2; [13]): 9%
- %Inh (SGK3; [13]): 19%
- %Inh (SGK; [13]): 13%

SMILES: Cl.O=C(Nc1cccc(-c2nn3ncccc3c2-c2ccnc(Nc3cccnc3)n2)c1)c1c(F)cccc1F [GSK312879]
- %Inh (ROCK1; [13]): 0%
- %Inh (ROCK2; [13]): 0%
- %Inh (ROS1; [13]): 0%
- %Inh [1, 13]: 20%
- %Inh [2, 13]: 0%
- %Inh [3, 13]: 9%
- %Inh [4, 13]: 0%
- %Inh [5, 13]: 8%
- %Inh [6, 13]: 10%
- %Inh [7, 13]: 27%
- %Inh [8, 13]: 6%
- %Inh [9, 13]: 23%
- %Inh [10, 13]: 10%
- %Inh [11, 13]: 12%
- %Inh [12, 13]: 0%
- %Inh (S6K1; [13]): 14%
- %Inh (SBK1; [13]): 41%
- %Inh (SGK2; [13]): 1%
- %Inh (SGK3; [13]): 0%
- %Inh (SGK; [13]): 0%

SMILES: Cc1ccc(NC(=O)Nc2cccc(Cl)c2)cc1-c1ccc(C(=O)Nc2ccncc2)cc1 [GSK1398468]
- %Inh (ROCK1; [13]): 0%
- %Inh (ROCK2; [13]): 13%
- %Inh (ROS1; [13]): 0%
- %Inh [1, 13]: 24%
- %Inh [2, 13]: 0%
- %Inh [3, 13]: 10%
- %Inh [4, 13]: 39%
- %Inh [5, 13]: 23%
- %Inh [6, 13]: 0%
- %Inh [7, 13]: 0%
- %Inh [8, 13]: 0%
- %Inh [9, 13]: 5%
- %Inh [10, 13]: 1%
- %Inh [11, 13]: 0%
- %Inh [12, 13]: 16%
- %Inh (S6K1; [13]): 0%
- %Inh (SBK1; [13]): 26%
- %Inh (SGK2; [13]): 0%
- %Inh (SGK3; [13]): 22%
- %Inh (SGK; [13]): 0%

SMILES: Cc1ccc(C(=O)Nc2ccc(Nc3ccnc4cc(-c5ccccn5)ccc34)cc2O)cc1.Cl [GW440146]
- %Inh (ROCK1; [13]): 13%
- %Inh (ROCK2; [13]): 19%
- %Inh (ROS1; [13]): 16%
- %Inh [1, 13]: 20%
- %Inh [2, 13]: 0%
- %Inh [3, 13]: 16%
- %Inh [4, 13]: 0%
- %Inh [5, 13]: 6%
- %Inh [6, 13]: 0%
- %Inh [7, 13]: 0%
- %Inh [8, 13]: 4%
- %Inh [9, 13]: 6%
- %Inh [10, 13]: 0%
- %Inh [11, 13]: 0%
- %Inh [12, 13]: 1%
- %Inh (S6K1; [13]): 7%
- %Inh (SBK1; [13]): 10%
- %Inh (SGK2; [13]): 0%
- %Inh (SGK3; [13]): 0%
- %Inh (SGK; [13]): 0%

SMILES: COc1cc(Nc2nccc(N3CCC(NC(=O)Nc4cc(C)ccc4C)C3)n2)cc(OC)c1OC (stereo not shown) [GSK1379762]
- %Inh (ROCK1; [13]): 12%
- %Inh (ROCK2; [13]): 2%
- %Inh (ROS1; [13]): 42%
- %Inh [1, 13]: 8%
- %Inh [2, 13]: 0%
- %Inh [3, 13]: 22%
- %Inh [4, 13]: 2%
- %Inh [5, 13]: 2%
- %Inh [6, 13]: 0%
- %Inh [7, 13]: 0%
- %Inh [8, 13]: 2%
- %Inh [9, 13]: 9%
- %Inh [10, 13]: 0%
- %Inh [11, 13]: 0%
- %Inh [12, 13]: 14%
- %Inh (S6K1; [13]): 3%
- %Inh (SBK1; [13]): 6%
- %Inh (SGK2; [13]): 12%
- %Inh (SGK3; [13]): 0%
- %Inh (SGK; [13]): 0%

SMILES: Cn1ccc2ncnc(Oc3ccc(Nc4nc5ccccc5[nH]4)cc3)c21
- %Inh (ROCK1; [13]): 0%
- %Inh (ROCK2; [13]): 0%
- %Inh (ROS1; [13]): 0%
- %Inh [1, 13]: 0%
- %Inh [2, 13]: 0%
- %Inh [3, 13]: 7%
- %Inh [4, 13]: 0%
- %Inh [5, 13]: 0%
- %Inh [6, 13]: 0%
- %Inh [7, 13]: 0%
- %Inh [8, 13]: 0%
- %Inh [9, 13]: 0%
- %Inh [10, 13]: 0%
- %Inh [11, 13]: 0%
- %Inh [12, 13]: 0%
- %Inh (S6K1; [13]): 0%
- %Inh (SBK1; [13]): 0%
- %Inh (SGK2; [13]): 0%
- %Inh (SGK3; [13]): 0%
- %Inh (SGK; [13]): 0%
